Laboratory results reported in PubChem BioAssay (NCATS).
Records with an inconclusive call do not appear. The source made the active and inactive calls. Unless noted, the call rests on the fitted dose curve; in most records, active means well fitted curve in the direction sought with a large enough effect; inconclusive means small, poorly fitted or top-dose-only effect, or another doubt; inactive means no such curve, though single readings can be large; an effect the other way counts as inactive or inconclusive.

Columns and labels:
[1] = qHTS Assay for Identification of Small Molecule Inducers of Hypoxia Response (AID 2120; active means well fitted curve in the direction sought with a large enough effect in the signal ratio, with a control signal flat, not every such curve was filed as active; the % refers to the signal ratio)
In short: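 ME-180 HRE-bla cells plated in Opti-MEM/0.5% dialyzed FBS, rested 4-5 h, then dosed with compound titrations by pin tool. After 17 h at 37 degrees C, CCF4 dye loaded 2.5 h at RT; 460/530 nm ratio gave %Activity and AC50.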

[2] = target: DNA repair nuclease/redox regulator APEX1 (Homo sapiens) (UniProt P27695); experiment: qHTS Validation Assay for Inhibitors of the Human Apurinic/apyrimidinic Endonuclease 1 (APE1) (AID 1705;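 further: TAMRA fluorescence gain over two minutes as APE1 cuts a quenched THF abasic duplex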)
In short: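 Fluorogenic double-stranded THF abasic-site substrate (5'-TAMRA/3'-BHQ-2), 50 nM final. Enzyme preincubated with compound 15 min at room temperature, then substrate added. Kinetic fluorescence (ex 525/em 598 nm) read three times at 60 s intervals; activity taken as third-minus-first read difference.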

[3] = target: Endonuclease 4 (Escherichia coli (strain K12)) (UniProt P0A6C1); experiment: Counterscreen for APE1 Inhibitors: qHTS Validation Assay for Inhibitors of Endonuclease IV (AID 1708)
In short: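 qHTS concentration-response format; LOPAC1280 tested under APE1-screen conditions. 2 nM enzyme, 15 min compound preincubation at RT, then 50 nM TAMRA/BHQ-2 abasic substrate; kinetic fluorescence read, three reads at 60 s intervals.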

[4] = target: ATP-dependent DNA helicase Q1 (Homo sapiens) (UniProt P46063); experiment: qHTS Validation Assay for Inhibitors of RecQ-Like Dna Helicase 1 (RECQ1) (AID 2353)
In short: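 50 nM RECQ1T1 preincubated 15 min with compound in Tris pH 8.0 buffer with MgCl2, DTT, Tween-20 and 2.5 ug/ml poly(dI-dC); started with 200 nM TAMRA/BHQ-2 forked duplex and 2 mM ATP. Unwinding read as fluorescence (525/598 nm), two reads 2 h apart.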

[5] = target: RecQ-like DNA helicase BLM (Homo sapiens) (UniProt P54132); experiment: qHTS Validation Assay for Inhibitors of Bloom's syndrome helicase (BLM) (AID 2364)
In short: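 Forked 20-bp duplex substrate (200 nM, TAMRA/BHQ-2) plus 2 mM ATP added after 15 min compound preincubation with 50 nM enzyme, pH 8.0, poly(dI-dC) 2.5 ug/ml. Strand separation followed by fluorescence (525/598 nm) over 2 h, normalized to enzyme-free and DMSO controls.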

[6] = qHTS Assay for Modulators of Human Peripheral Myelin Protein 22 (PMP22) Expression/Activity (AID 1967; active means well fitted curve in the direction sought with a large enough effect in the signal ratio; the % refers to the signal ratio)
In short: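 Mouse MSC80 Schwann cells carrying Pmp22 promoter–green click beetle luciferase plus EF-alpha–red luciferase control, dosed 24 h at 37 °C. Dual-filter luminescence, overlap-corrected; %Activity from green/red ratio normalised to untreated cells, concentration-response curves fitted.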

[7] = target: Ferritin light chain (Equus caballus) (UniProt P02791); experiment: qHTS Validation Assay for Identification of Novel General Anesthetics (AID 2323)
In short: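 Horse-spleen apoferritin (10 uM) in PBS with 50% saturated 1-aminoanthracene; compounds pin-transferred, 10 min at room temperature. Fluorescence read at 380/535 nm, normalized to free 1-AMA and 1-AMA/apoferritin values; four-parameter Hill fit.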

[8] = Cytometric Cell-Based qHTS for Inhibitors of the mTORC1 Signaling Pathway in MEF (Tsc2-/-, p53-/-) Cells (AID 2660);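 further: Tsc2 and p53 null MEFs carrying empty vector with compound for 24 h; percent of cells above a phospho-rpS6 to PI ratio cutoff in each well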
In short: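 Percent of cells positive for normalized phospho-S6 staining is reported, with the cutoff set from rapamycin (7.5 nM) versus DMSO wells. Tsc2-/-, p53-/- MEFs received compound for 24 hrs.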

[9] = High Content Imaging Cell-Based qHTS for Inhibitors of the mTORC1 Signaling Pathway in MEF (Tsc2-/-, p53-/-) Cells (AID 2666); conditions: at 38.3 µM (top of the series);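 further: percent of cells scored positive for phospho-rpS6 Ser235/236 immunostaining by imaging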
In short: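 Cells were plated, dosed with compound after 24 hrs, and incubated another 24 hrs at 37 degree Celsius. Fixed cells were immunostained for phospho-rpS6 Ser235/236 and counterstained, and the normalized signal was scored as % active cells against rapamycin and DMSO controls.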

[10] = High Content Imaging Cell-Based qHTS for Inhibitors of the mTORC1 Signaling Pathway in MEF Cells (AID 2667);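 further: Tsc2-/- p53-/- MEFs stably re-expressing wild-type Tsc2 exposed 24 h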
In short: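 Immunofluorescence for rpS6 phosphorylation in MEFs of Tsc2-/-, p53-/- background rescued with WT Tsc2. Compound exposure lasted 24 hrs. Inhibition was scored against rapamycin-treated control wells.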

Chain of DNA repair nuclease/redox regulator APEX1 (Homo sapiens) (P27695 whole entry, looked up): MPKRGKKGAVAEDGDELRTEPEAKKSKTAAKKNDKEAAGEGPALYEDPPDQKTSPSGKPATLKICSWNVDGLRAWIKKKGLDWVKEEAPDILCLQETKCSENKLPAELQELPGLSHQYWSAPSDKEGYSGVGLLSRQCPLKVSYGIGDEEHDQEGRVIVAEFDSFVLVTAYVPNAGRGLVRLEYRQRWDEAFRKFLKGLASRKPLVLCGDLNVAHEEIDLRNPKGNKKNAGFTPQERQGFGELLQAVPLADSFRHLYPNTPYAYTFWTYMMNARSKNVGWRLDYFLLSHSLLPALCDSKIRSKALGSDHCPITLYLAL
Chain of ATP-dependent DNA helicase Q1 (Homo sapiens) (P46063 whole entry, looked up): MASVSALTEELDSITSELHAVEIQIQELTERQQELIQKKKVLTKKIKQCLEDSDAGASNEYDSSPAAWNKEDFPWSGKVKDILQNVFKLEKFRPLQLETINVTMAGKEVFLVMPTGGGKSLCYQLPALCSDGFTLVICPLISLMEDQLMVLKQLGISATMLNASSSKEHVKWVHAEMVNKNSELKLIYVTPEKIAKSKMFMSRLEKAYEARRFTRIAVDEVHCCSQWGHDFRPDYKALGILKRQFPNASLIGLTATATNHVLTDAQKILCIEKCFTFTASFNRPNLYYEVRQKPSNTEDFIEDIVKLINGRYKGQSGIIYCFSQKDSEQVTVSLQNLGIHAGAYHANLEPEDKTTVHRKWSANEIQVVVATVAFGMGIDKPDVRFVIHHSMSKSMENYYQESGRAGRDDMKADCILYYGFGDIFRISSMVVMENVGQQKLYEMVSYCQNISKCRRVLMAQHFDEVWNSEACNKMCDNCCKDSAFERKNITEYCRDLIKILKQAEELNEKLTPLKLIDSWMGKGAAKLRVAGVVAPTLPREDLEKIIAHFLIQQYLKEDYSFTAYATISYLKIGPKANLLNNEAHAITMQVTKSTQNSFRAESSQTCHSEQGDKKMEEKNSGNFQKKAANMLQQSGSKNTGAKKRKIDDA
Chain of RecQ-like DNA helicase BLM (Homo sapiens) (P54132 whole entry, looked up): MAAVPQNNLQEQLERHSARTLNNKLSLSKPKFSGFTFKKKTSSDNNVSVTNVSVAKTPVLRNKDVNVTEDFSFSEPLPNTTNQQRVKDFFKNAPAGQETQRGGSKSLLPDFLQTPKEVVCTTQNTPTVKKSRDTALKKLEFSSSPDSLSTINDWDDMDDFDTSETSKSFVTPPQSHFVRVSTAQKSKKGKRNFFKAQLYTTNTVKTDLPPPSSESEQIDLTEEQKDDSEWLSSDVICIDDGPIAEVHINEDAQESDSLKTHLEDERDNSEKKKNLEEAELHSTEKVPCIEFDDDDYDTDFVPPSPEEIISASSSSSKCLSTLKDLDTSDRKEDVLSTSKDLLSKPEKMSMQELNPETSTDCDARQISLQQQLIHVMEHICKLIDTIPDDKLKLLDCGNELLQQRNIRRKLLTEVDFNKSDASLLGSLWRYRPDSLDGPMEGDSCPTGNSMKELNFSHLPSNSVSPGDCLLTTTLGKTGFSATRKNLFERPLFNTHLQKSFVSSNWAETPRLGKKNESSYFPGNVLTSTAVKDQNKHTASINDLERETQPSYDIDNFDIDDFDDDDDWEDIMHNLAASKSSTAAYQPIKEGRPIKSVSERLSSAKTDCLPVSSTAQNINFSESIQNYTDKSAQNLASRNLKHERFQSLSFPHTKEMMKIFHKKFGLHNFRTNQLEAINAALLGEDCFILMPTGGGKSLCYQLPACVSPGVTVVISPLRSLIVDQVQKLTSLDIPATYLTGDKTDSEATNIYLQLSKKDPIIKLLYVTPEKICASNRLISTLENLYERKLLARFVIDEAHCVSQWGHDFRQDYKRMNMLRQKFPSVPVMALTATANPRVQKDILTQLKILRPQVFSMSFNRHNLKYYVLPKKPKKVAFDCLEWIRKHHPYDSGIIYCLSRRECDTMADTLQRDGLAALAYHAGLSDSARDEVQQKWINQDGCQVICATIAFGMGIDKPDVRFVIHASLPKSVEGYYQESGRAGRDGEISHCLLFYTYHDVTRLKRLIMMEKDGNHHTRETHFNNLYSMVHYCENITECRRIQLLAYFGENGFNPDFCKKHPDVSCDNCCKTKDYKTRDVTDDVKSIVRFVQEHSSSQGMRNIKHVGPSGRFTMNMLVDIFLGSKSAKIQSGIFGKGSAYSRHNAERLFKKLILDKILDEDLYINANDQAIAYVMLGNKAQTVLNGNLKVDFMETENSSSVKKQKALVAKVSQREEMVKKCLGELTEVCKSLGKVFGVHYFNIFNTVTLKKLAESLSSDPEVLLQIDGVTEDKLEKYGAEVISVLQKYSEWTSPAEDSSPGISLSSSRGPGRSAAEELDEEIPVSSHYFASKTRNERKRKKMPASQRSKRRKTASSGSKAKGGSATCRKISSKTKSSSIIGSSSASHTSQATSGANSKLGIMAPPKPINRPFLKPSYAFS
Chain of Ferritin light chain (Equus caballus) (P02791 2-175 limits assumed): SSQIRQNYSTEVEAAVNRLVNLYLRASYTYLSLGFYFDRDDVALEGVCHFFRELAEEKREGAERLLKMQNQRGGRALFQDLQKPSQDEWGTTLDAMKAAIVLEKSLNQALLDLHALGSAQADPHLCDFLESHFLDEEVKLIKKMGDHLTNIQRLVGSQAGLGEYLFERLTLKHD

## CCCCCCCCCC(=O)O
[1]
  outcome: inactive

## O=C(O)CC(O)(CC(=O)O)C(=O)O
[1]
  outcome: inactive

## CN[C@H]1CC[C@@H](c2ccc(Cl)c(Cl)c2)c2ccccc21
[2]
  outcome: inactive
[3]
  outcome: inactive
[4]
  outcome: inactive
[5]
  outcome: inactive

## COC(C)=O
[1]
  outcome: inactive

## C=Cc1ccccc1
[1]
  outcome: inactive

## NCCCC(=O)O
[2]
  outcome: inactive
[3]
  outcome: inactive
[6]
  outcome: inactive
[7]
  outcome: inactive
[4]
  outcome: inactive
[8]
  outcome: inactive
[9]
  outcome: inactive
[10]
  outcome: inactive

## CN(C)Cc1ccccc1
[1]
  outcome: inactive
